Screening results (PubChem)
AmpC inh no detg – AmpC beta-lactamase inhibition without detergent | AmpC nitrocefin hydrolysis, absorbance 480 nm, 0.0001% Triton | Potency, µM (titrated, usually from 57.1 µM), inactives show at the highest dose activity change, negative = inhibition, usual class: inhibitors | 330,000 compounds, 0.52% hits | AID 485341;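 also: plate controls were no compound for no effect and no enzyme for full effect; nearly all actives have a fitted effect of over 20% in size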
Target sequence (P00811 whole entry, looked up): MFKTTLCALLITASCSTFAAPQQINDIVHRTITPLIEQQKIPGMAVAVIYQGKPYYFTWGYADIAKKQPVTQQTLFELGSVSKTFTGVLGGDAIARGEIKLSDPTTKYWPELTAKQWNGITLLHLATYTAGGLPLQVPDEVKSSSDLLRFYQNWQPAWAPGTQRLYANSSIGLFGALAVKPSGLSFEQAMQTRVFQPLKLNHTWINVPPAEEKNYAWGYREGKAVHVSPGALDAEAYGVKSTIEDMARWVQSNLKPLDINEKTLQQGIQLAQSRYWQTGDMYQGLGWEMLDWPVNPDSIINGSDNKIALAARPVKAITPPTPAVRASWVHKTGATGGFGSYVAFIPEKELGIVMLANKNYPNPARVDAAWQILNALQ
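20 mM phosphate pH 7.0 + 0.01% (detergent screen) or 0.0001% Triton X-100; 5.3 nM AmpC reagent; cpd preinc 15 min RT; nitrocefin (800 uM stock) to start; A480 q20 s × 4 min; Activity was normalised to no-enzyme and no-compound control wells.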
Giardia FBPA inh – inhibitors of Giardia lamblia fructose-1,6-bisphosphate aldolase | purified Giardia FBPA | Potency, µM (highest dose often 59.6 µM), without a hit: at the highest dose activity, negative = inhibition, most hits filed as inhibitors | 290,000 compounds, 0.71% hits; also: % is scaled to controls: 0 for no effect and ±100 for the full control effect; nearly all actives have a fitted effect of over 55% in size
Target sequence (A8B2U2 whole entry, looked up): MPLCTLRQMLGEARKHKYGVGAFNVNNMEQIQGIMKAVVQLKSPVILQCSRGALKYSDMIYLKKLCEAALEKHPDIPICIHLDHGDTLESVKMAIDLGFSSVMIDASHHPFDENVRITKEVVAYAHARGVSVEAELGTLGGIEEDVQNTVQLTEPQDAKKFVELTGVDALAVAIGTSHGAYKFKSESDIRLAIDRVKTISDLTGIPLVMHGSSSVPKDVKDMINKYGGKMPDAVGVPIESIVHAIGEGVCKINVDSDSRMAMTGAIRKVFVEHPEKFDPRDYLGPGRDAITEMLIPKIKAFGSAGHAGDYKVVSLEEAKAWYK
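40 nM FBPA preincubated 10 min at RT with compound (up to 57.5 uM final), then substrate plus GAPDH/TPI/NAD/arsenate coupling and diaphorase/resazurin added. Fluorescence read after 20 min at RT, 525/598 nm.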
SARS PLpro yeast – SARS-CoV PLP inhibition in yeast. 330,000 compounds, 0.19% hits. Potency, µM (titrated, usually from 32.9 µM), for the others: at the highest dose activity, positive = growth rescue, hits mostly activators. S. cerevisiae expressing SARS-CoV PLpro, growth rescue. AID 485353; calls by dose curve; also: 0% is about no effect; nearly all actives have a fitted effect of over 55% in size
AmpC detergent – AmpC beta-lactamase inhibition with detergent present; P00811; AmpC hydrolysis of nitrocefin, absorbance 480 nm, 0.01% Triton; Potency, µM (titrated, usually from 114 µM), for inactives: at the top dose activity change, negative = inhibition, hits mostly inhibitors; 370,000 compounds, 0.041% hits; AID 485294;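 also: 0% = no-compound wells and -100% = no-enzyme wells; nearly all actives have a fitted effect of over 25% in size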
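20 mM phosphate pH 7.0 + 0.01% (detergent screen) or 0.0001% Triton X-100; 5.3 nM AmpC reagent; cpd preinc 15 min RT; nitrocefin (800 uM stock) to start; A480 q20 s × 4 min; Activity was normalised to no-enzyme and no-compound control wells.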
NS1 function inh – inhibitors of influenza NS1 protein function. Potency, µM (series often up to 46.1 µM), for the others: at the top dose activity, positive = more growth. 270,000 compounds, 0.4% hits. AID 2326; calls by dose curve; also: actives are rising curves; nearly all actives have a fitted effect of over 50% in size
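Compounds were scored for reversing the slow growth caused by influenza A NS1 in S. cerevisiae, measured by optical density at 600 nm. Assay medium contained 2% galactose at pH 6.0; NS1-free yeast of the same strain were the positive control.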
* marks the source's active call; other numbers are inactive results; ? = inconclusive; nt = not tested or not shown. A selection: hits, their analogues and other compounds. The true share with any hit is near 1.4%. Unless noted, calls follow the shape of the dose curve; as a rule, active = well fitted curve in the direction sought with a large enough effect; inconclusive = small, poorly fitted or top-dose-only effect, or another doubt; inactive = no such curve, though single readings can be large; an effect the other way counts as inactive or inconclusive. Potency is read from the fitted curve at half-maximal effect.

SMILES | AmpC inh no detg | Giardia FBPA inh | SARS PLpro yeast | AmpC detergent | NS1 function inh
COc1ccc(NC(=O)c2ccco2)cc1NC(=O)c1ccco1 | -18.5% | 4.6% | -3.8% | ? | -13.5%
CCN(CC)C(=O)c1cc([N+](=O)[O-])cc2c1-c1ccc([N+](=O)[O-])cc1C2=C(C#N)C#N | -33.3% | 7.06µM* | 0.2% | 1.5% | 3.8%
CCNC(=S)N1CCC(C(O)(c2ccccc2)c2ccccc2)CC1 | 17.5% | 5.2% | 0.0% | -5.5% | 16.1%
COc1ccc(-c2nc(C)ncc2N=Nc2ccccc2)cc1 | 61.3% | 4.0% | 1.9% | -9.1% | 6.6%
COCCCNC(=O)c1c(N)n(/N=C/c2cccnc2)c2nc3ccccc3nc12 | 4.8% | 0.1% | 0.2% | ? | 9.2%
CCCN1C(=O)c2cc(C(=O)NC3CCCCCC3)ccc2C1O (stereo not given) | 1.41µM* | 6.5% | 0.5% | ? | -14.1%
N#C/C(=C/c1ccc2c(c1)OCO2)C(=O)NCCc1c[nH]c2ccccc12 | 0.282µM* | -0.4% | 1.5% | 5.8% | -6.9%
COc1ccc(NC(=O)C2CCN(S(=O)(=O)c3cccc4cccnc34)CC2)cc1 | 56.2µM* | -8.6% | 5.0% | 2.8% | -12.9%
Cc1sc2ncnc(N3CCC(C(=O)NNC(=O)COc4ccccc4F)CC3)c2c1C | 69.6% | nt | -7.1% | -14.2% | nt
CCOc1ccc(NC(=O)C(c2ccccn2)N(C(=O)CCl)c2ccc(OC)cc2)cc1 (stereo not given) | 83.7% | 7.06µM* | -13.6% | -4.7% | ?
O=C(O)Cc1sc(Nc2cccc3ccccc23)nc1-c1ccc(Cl)cc1 | 7.94µM* | -6.2% | -2.4% | 0.3% | 4.7%
CCc1ccc(NC(=O)CSc2nnc(Cc3cccn3C)n2-c2ccc(F)cc2)cc1 | 12.6µM* | -1.1% | -4.8% | -17.1% | -72.5%
Cn1cc(S(=O)(=O)c2ccc(Cl)cc2)c(=O)c2cc(F)c(N3CCCC3)cc21 | nt | nt | nt | -3.9% | nt
Cc1ccc(-c2csc(NC(=O)CSc3nc(C)cc(=O)[nH]3)n2)cc1 | 14.1µM* | -7.1% | ? | -8.5% | -54.8%
CCOC(=O)[C@H]1[C@H]2COc3ccc(Br)cc3[C@@H]2N2C(=O)CN(Cc3ccc(Cl)cc3)C(=O)[C@@]12C | 121.5% | nt | -4.9% | nt | nt
CNC(=S)NCCCCc1cnc[nH]1 | nt | 11.2µM* | nt | nt | nt
NC(=O)c1ccc(NC(=O)COC(=O)c2c3c(nc4ccccc24)/C(=C\c2cccs2)CCC3)cc1 | 3.16µM* | -9.4% | -21.8% | -2.9% | 11.7%
COc1ccc(CCn2c(C)cc(C(=O)COC(=O)c3ccc(NC(=O)CC#N)cc3)c2C)cc1 | 17.8µM* | nt | -7.1% | -7.1% | -11.3%
Cc1ccc(C2CC(=O)Oc3cc4c(cc32)OCO4)cc1 (stereo not given) | nt | 50µM* | nt | nt | nt
CC(C)CCNC(=O)C1C2C=CC3(CN(Cc4ccccc4Cl)C(=O)C13)O2 (stereo not given) | 8.91µM* | 3.8% | 6.8% | ? | 7.4%
O=C(CNc1ccc2c(c1)OCO2)N/N=C\c1cn(Cc2ccc(F)cc2)c2ccccc12 | -37.8% | -28.9% | -6.5% | -15.0% | 12.6µM*
Cc1ccc(NC(=O)Nc2cc(S(=O)(=O)N(C)C)ccc2C)cc1 | 25.1µM* | -29.9% | 0.5% | -7.6% | nt
C#CCn1c(=NC(=O)c2ccc(Br)s2)sc2cccc(OC)c21 | 1.41µM* | -1.7% | -1.1% | ? | 14.4%
CCc1cc2c(cc3c(=O)n(CC(=O)NCCOC)nc(CC)n32)s1 | nt | nt | nt | 17.0% | nt
COc1ccc(NC(=O)c2ccco2)cc1N | 0.2% | 39.8µM* | -13.4% | -11.0% | 5.9%
SMILES | AmpC inh no detg | Giardia FBPA inh | SARS PLpro yeast | AmpC detergent | NS1 function inh
Cc1ccc(N2C(=O)C3C(C2=O)N2C(c4cccs4)C4C(=O)N(c5ccc(C)cc5)C(=O)C4N2C3c2cccs2)cc1 (stereo not given) | 18.6% | -0.6% | 15.6% | -11.0% | 2.51µM*
Cc1ccn2cc(CNC(=O)c3cccs3)nc2c1 | 3.55µM* | -12.7% | 1.6% | ? | -4.9%
Cc1ccc(S(=O)(=O)N2CCC(C(=O)N[C@@H](C)C(=O)Nc3ccc4c(c3)OCO4)CC2)cc1 | 7.9% | 2.2% | 6.1% | 35.5µM* | -24.5%
O=c1[nH][nH]c(=S)n1C1CCCCC1 | -7.8% | 19.9µM* | 0.7% | -0.6% | 9.3%
COc1ccc(-n2ccc(=O)c(C(=O)Nc3ccc(S(=O)(=O)Nc4nccs4)cc3)n2)cc1 | -30.4% | ? | 7.3% | 50.1µM* | -9.8%
O=C(COC(=O)C12CC3CC(CC(C3)C1)C2)Nc1nc2c(F)c(F)c(F)cc2s1 | 10µM* | 0.6% | -13.5% | -0.8% | 9.1%
COc1cc2c(cc1NC(=O)Nc1ccc(F)cc1)oc1ccccc12 | 14.1µM* | 0.4% | 2.4% | ? | 12.3%
C(=N\N=C\c1ccccn1)/c1ccccn1 | -21.1% | -29.9% | -2.5% | -12.0% | -1.8%
O=C1c2ccccc2NC(c2ccccc2O)N1O (stereo not given) | -5.7% | ? | 5.4% | ? | -2.6%
Cc1nc(S(=O)(=O)c2ccc(Cl)cc2)c(NCc2ccccc2)o1 | -54.8% | -6.1% | 5.4% | 56.2µM* | 2.5%
O=S1(=O)NC(c2ccccc2)CC(CC2CCCCC2)O1 (stereo not given) | 8.91µM* | -1.4% | -7.1% | -9.3% | -13.1%
COC(=O)c1cc(=O)c(O)c2c(O)c(O)ccc2c1 | nt | 5µM* | nt | nt | nt
O=C(Nc1ccccc1C(=O)O)c1cccc(NC(=O)c2ccccc2Cl)c1 | -24.5% | -6.1% | -3.5% | ? | 1.9%
CCOc1cccc(C(=O)c2ccc(O)c(O)c2O)c1 | nt | 19.9µM* | nt | nt | nt
CC1CCCCC1NC(=O)COC(=O)c1c2c(nc3ccccc13)/C(=C/c1ccco1)CC2 (stereo not given) | 15.8µM* | -14.8% | -4.2% | ? | 23.7%
O=C(Nc1cccc(Br)c1)c1ccccc1-c1ccccc1 | -17.0% | -2.4% | -62.8% | 1.2% | -38.7%
CN1CC(C(=O)O)Cc2c1ccc1ccccc21 (stereo not given) | -18.7% | 9.98µM* | -1.4% | -6.5% | 4.4%
CC(C)CNC(C(=O)Nc1ccc([N+](=O)[O-])cc1Br)c1ccccc1 (stereo not given) | -28.6% | ? | -49.7% | -4.7% | -11.9%
Cc1ccc(S(=O)(=O)N2CCOC23CCN(C(=O)C(=O)NCc2ccccc2)CC3)cc1 | 2.8% | nt | -1.6% | ? | nt
O=C(N[C@@H](Cc1ccccc1)C(=O)NCc1ccc(F)cc1)C1CCNCC1 | -7.3% | -11.2% | -1.5% | -12.4% | -2.2%
CCN1C/C(=C/c2cccs2)c2nc3ccccc3c(C(=O)O)c2C1 | -1.5% | ? | -0.7% | ? | 1.9%
O=C(NC(=S)Nc1cc(C(F)(F)F)ccc1Cl)c1ccccc1 | -24.1% | -25.1% | 3.0% | -4.0% | 21.2%
CSc1ccccc1NC(=O)c1cc(-c2ccc3c(c2)OCO3)on1 | -10.7% | 3.6% | -2.5% | -7.6% | 4.6%
O=c1nc(Nc2ccccc2)oc2ccccc12 | -7.9% | -4.7% | -7.3% | -0.6% | -4.1%
